Data as given in PubChem BioAssay (Tox21).
A number with no mark means an inactive call. Inconclusive results are not listed. Entries that show only a call come without a potency. More than one record can exist for a structure, and the calls need not agree. The source made the active and inactive calls. Unless noted, calls come from the whole dose curve; as a rule, active = well fitted curve in the direction sought with a large enough effect in the repeat runs; inconclusive = weak or mixed curves; inactive = no such curve, though single readings can be large; an effect the other way counts as inactive or inconclusive.

Columns and labels:
[1] = target: Glucocorticoid receptor (Homo sapiens) (UniProt P04150); assay: qHTS assay to identify small molecule antagonists of the glucocorticoid receptor (GR) signaling pathway (AID 720692; active = well fitted inhibition curve with a large enough effect in the signal ratio in the repeat runs, not every such curve was filed as active; the % refers to the signal ratio; note: potency is the fitted concentration of half-maximal effect)
Chain of Glucocorticoid receptor (Homo sapiens) (P04150 whole entry, looked up): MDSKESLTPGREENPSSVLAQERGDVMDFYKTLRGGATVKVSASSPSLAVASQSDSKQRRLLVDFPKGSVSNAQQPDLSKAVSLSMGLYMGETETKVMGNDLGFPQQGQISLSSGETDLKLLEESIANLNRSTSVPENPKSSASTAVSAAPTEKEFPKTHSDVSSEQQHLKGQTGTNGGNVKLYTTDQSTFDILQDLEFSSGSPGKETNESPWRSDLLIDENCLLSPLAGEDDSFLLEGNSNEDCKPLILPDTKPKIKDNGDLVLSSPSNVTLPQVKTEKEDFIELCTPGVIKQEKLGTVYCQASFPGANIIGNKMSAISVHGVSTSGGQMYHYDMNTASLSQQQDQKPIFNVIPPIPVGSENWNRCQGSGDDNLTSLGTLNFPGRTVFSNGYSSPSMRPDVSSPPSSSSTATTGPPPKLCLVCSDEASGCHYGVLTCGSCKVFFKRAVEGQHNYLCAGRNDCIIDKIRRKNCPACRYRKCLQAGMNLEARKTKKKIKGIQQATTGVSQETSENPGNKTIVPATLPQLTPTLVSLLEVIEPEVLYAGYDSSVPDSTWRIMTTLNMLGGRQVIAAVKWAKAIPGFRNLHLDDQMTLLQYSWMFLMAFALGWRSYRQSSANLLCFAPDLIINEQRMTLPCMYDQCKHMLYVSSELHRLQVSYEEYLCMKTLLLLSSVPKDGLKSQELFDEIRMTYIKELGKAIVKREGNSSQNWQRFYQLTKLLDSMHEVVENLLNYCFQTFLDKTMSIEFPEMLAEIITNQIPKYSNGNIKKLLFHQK
In short: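 Inhibition of glucocorticoid signalling is measured in HeLa cells with a GRE-controlled beta-lactamase reporter; cells are co-treated with compound and 5 nM dexamethasone (final) for 18 h before FRET substrate readout.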

[2] = target: Nuclear receptor subfamily 1 group I member 2 (Rattus norvegicus) (UniProt Q9R1A7); assay: Rat pregnane X receptor (rPXR) activation by small molecules, qHTS assay (AID 1346983); conditions: rPXR luciferase reporter cells, One-Glo luminescence, 24 h; max activation: hits give high values; note: nearly all actives have a fitted effect of over 20% in size
Chain of Nuclear receptor subfamily 1 group I member 2 (Rattus norvegicus) (Q9R1A7 whole entry, looked up): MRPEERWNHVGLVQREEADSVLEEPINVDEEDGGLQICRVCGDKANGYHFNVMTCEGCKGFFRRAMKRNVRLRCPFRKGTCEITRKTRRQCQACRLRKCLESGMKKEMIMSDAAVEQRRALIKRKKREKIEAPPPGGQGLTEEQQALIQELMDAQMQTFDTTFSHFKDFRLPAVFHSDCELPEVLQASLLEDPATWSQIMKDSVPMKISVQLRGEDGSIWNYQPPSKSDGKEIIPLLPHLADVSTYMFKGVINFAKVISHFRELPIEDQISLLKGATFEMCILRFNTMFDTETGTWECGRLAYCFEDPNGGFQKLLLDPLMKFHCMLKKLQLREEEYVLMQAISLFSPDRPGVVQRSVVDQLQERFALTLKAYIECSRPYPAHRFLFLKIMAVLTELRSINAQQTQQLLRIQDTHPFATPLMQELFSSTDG
In short: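 Luminescent readout (One-Glo luciferase, 30 min room temperature) followed 24 hr compound treatment at 37 C of rPXR cells plated 2,000 per well and preincubated 5hr; qHTS format with compounds delivered in DMSO.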

[3] = target: Nuclear receptor subfamily 1 group I member 2 (Homo sapiens) (UniProt O75469); assay: CYP3A4 induction through human pregnane X receptor (PXR) by small molecules, qHTS assay (AID 1346984); note: nearly all actives have a fitted effect of over 40% in size; note: potency is the fitted concentration of half-maximal effect
In short: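 Readings come from a luciferase reporter: DPX-2 cells, which are HepG2 cotransfected with PXR and a CYP3A4-promoter construct, were exposed to test compounds for 24 h at 37C before One-Glo detection.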

[4] = target: Nuclear receptor subfamily 1 group I member 2 (Homo sapiens) (UniProt O75469); assay: Human pregnane X receptor (PXR) activation by small molecules, qHTS assay (AID 1346985); note: nearly all actives have a fitted effect of over 40% in size; note: potency is the fitted concentration of half-maximal effect
In short: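 DPX-2 cells (HepG2 co-transfected with a PXR response element and a CYP3A4-promoter luciferase construct) were seeded at 2,000 per well, rested 5 hr at 37C, then exposed to DMSO-dissolved compounds for 24 hr. Activation was read as luciferase luminescence.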

[5] = target: Acetylcholinesterase (Homo sapiens) (UniProt P22303); assay: Acetylcholinesterase (AChE) small molecule antagonists: colormetric cell-based qHTS assay (AID 1347395; calls by dose curve; note: nearly all actives have a fitted effect of over 30% in size; note: potency is the fitted concentration of half-maximal effect)
Chain of Acetylcholinesterase (Homo sapiens) (P22303 whole entry, looked up): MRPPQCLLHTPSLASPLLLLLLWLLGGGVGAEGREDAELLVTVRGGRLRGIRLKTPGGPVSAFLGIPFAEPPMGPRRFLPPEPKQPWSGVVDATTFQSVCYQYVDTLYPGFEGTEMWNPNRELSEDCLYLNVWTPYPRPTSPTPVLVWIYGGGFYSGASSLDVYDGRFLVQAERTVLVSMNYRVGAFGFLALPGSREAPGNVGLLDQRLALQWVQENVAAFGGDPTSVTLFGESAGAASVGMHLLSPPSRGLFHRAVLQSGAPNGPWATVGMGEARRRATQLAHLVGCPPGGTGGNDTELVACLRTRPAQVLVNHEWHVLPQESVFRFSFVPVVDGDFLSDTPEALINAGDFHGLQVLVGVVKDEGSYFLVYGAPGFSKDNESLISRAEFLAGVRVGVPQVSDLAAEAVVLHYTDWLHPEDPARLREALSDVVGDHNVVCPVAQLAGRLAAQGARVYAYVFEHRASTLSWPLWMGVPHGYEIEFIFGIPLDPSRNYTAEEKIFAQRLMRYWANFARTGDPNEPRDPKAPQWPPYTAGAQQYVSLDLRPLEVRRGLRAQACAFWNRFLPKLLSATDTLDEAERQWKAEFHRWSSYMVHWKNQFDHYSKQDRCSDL
In short: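 SH-SY5Y cells, plated overnight at 37 C, were exposed to compounds for 30 min at 37 C and 5% CO2. Acetylthiocholine plus DTNB was then added, and thiocholine from endogenous AChE was quantified colorimetrically after 90 min at 37 C.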

[6] = target: Acetylcholinesterase (Homo sapiens) (UniProt P22303); assay: Acetylcholinesterase (AChE) small molecule antagonists: enzyme-based qHTS assay (AID 1347397; calls by dose curve; note: nearly all actives have a fitted effect of over 55% in size); conditions: Potency: AChE enzyme activity inhibition; outcome: AChE enzyme activity inhibition
In short: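 rhAChE 50 mU/mL (dispensed) + cpd or DMSO, 30 min RT; add DTNB/acetylthiocholine cocktail, 10 min RT; colorimetric thiocholine readout. qHTS, 1536-well format.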

[7] = target: Acetylcholinesterase (Homo sapiens) (UniProt P22303); assay: Acetylcholinesterase (AChE) small molecule antagonists: fluorescence cell-based qHTS assay (AID 1347398; calls by dose curve; note: nearly all actives have a fitted effect of over 50% in size); conditions: Potency: AChE activity; outcome: AChE activity
In short: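 Read-out is Thiolite Green fluorescence at Ex/Em = 490/520 nm, formed by reaction with thiocholine released when cellular AChE in SH-SY5Y cells hydrolyzes acetylthiocholine. Compounds were preincubated 30 min at 37 C before substrate.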

[8] = target: Acetylcholinesterase (Homo sapiens) (UniProt P22303); assay: Acetylcholinesterase (AChE) small molecule antagonists: enzyme-based qHTS assay with human liver microsomes (AID 1347399; calls by dose curve; note: nearly all actives have a fitted effect of over 60% in size); conditions: Potency: qHTS inhibition; outcome: qHTS inhibition
In short: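 Recombinant human AChE (50 mU/mL in the enzyme mix) and human liver microsomes (0.25 mg/mL final) were preincubated with compound and NADPH (0.25 mg/mL final) for 30 min at 37 C. Acetylthiocholine/DTNB was then added; thiocholine was read colorimetrically after 10 min at room temperature.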

[9] = target: Androgen receptor (Homo sapiens) (UniProt P10275); assay: qHTS assay to identify small molecule antagonists of the androgen receptor (AR) signaling pathway (AID 743035; active = well fitted inhibition curve with a large enough effect in the signal ratio in the repeat runs, not every such curve was filed as active; the % refers to the signal ratio; note: potency is the fitted concentration of half-maximal effect)
Chain of Androgen receptor (Homo sapiens) (P10275 whole entry, looked up): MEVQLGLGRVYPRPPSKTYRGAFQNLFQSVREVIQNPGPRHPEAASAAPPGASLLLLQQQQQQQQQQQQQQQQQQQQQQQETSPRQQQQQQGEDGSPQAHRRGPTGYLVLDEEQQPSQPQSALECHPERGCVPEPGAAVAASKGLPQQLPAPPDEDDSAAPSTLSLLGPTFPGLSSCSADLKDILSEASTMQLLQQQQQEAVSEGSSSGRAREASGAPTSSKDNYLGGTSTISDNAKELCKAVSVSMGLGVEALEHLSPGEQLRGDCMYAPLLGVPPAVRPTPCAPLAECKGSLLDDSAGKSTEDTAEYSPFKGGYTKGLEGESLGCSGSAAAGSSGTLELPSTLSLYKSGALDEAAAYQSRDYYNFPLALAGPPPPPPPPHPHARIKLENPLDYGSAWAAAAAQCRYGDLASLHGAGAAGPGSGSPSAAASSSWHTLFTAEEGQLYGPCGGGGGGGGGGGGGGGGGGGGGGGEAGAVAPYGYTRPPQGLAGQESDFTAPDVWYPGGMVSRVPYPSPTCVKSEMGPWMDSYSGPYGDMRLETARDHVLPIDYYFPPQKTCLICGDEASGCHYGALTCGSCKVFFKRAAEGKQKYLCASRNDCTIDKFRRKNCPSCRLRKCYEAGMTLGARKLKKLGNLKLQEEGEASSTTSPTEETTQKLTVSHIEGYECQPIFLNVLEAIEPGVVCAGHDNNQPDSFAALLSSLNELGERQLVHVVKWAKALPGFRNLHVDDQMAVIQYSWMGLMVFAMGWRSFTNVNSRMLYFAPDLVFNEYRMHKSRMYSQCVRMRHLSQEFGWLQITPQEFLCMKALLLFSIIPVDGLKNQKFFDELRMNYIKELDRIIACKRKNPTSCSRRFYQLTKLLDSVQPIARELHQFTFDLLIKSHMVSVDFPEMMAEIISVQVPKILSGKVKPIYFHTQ
In short: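 Beta-lactamase FRET read (2 h RT incubation with LiveBLAzer B/G) following 16 h of compound plus R1881 treatment of AR-UAS-bla HEK293 cells, which had been pre-incubated 4 h at 37C.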

[10] = target: Androgen receptor (Homo sapiens) (UniProt P10275); assay: qHTS assay to identify small molecule agonists of the androgen receptor (AR) signaling pathway (AID 743036; active = well fitted activation curve with a large enough effect in the signal ratio in the repeat runs, with a control signal flat, not every such curve was filed as active; the % refers to the signal ratio; note: potency is the fitted concentration of half-maximal effect)
In short: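 HEK293 cells stably carrying a UAS-driven beta-lactamase reporter (GeneBLAzer AR-UAS-bla-GripTite) were plated at 2,000 cells/well, rested 4 h at 37C, then exposed to compounds in DMSO for 16 h. LiveBLAzer B/G FRET substrate was added for 2 h at room temperature; fluorescence read.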

[11] = target: Androgen receptor (Homo sapiens) (UniProt P10275); assay: qHTS assay to identify small molecule agonists of the androgen receptor (AR) signaling pathway using the MDA cell line (AID 743040; note: nearly all actives have a fitted effect of over 20% in size; note: potency is the fitted concentration of half-maximal effect)
In short: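 Cells plated, 5 h at 37C/0% CO2; compound or DMSO pinned; 16 h at 37C; ONE-Glo added; luminescence measured after 30 min at room temperature. Reporter line: MDA-kb2 with MMTV-luciferase responsive to AR and GR.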

[12] = target: Androgen receptor (Homo sapiens) (UniProt P10275); assay: qHTS assay to identify small molecule antagonists of the androgen receptor (AR) signaling pathway using the MDA cell line (AID 743042; note: nearly all actives have a fitted effect of over 55% in size; note: potency is the fitted concentration of half-maximal effect)
In short: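 Antagonist mode: compounds plus R1881 agonist added to MDA-kb2 AR-luc cells, incubated 16 h at 37C. Luciferase reporter luminescence quantified, with multiplexed CellTiter-Fluor readout for cell viability.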

For CN1[C@@H]2CC[C@H]1CC(OC1c3ccccc3CCc3ccccc31)C2 (some centres not stated), the Potency [1] was “inactive”, the max activation [2] was -2.13% and the Potency [3] was “inactive”. For the same compound, the Potency [4] was “inactive”.

CN1CCN(C2=Nc3cc(Cl)ccc3Nc3ccccc32)CC1 was tested, and the Potency [5] was “inactive”.

F/C(COc1ccc2c(c1)[nH]c1ccccc12)=C1/CN2CCC1CC2 was tested, and the Potency [3] was “inactive” and the Potency [4] was 22.4 µM (active).

In the case of COC(=O)C1=C(C)NC(C)=C(C(=O)OCCN(C)Cc2ccccc2)C1c1cccc([N+](=O)[O-])c1 (configuration not stated), the Potency [5] is reported as “inactive” and the Potency [6] is reported as “inactive”.

For CC(C)[C@@]1(NC(=O)[C@@H]2C[C@@H]3c4cccc5[nH]cc(c45)C[C@H]3N(C)C2)O[C@@]2(O)[C@@H]3CCCN3C(=O)[C@H](Cc3ccccc3)N2C1=O, the Potency [1] was “inactive” and the max activation [2] was -8.17%.

C[C@]12CC[C@H]3[C@@H](CCC4=CC(=O)CC[C@@]43C)[C@@H]1CC[C@H]2O was tested, and the Potency [1] was 4.25 µM (active), the max activation [2] was -0.613% and the Potency [3] was “inactive”.

In the case of NCCNCCNCCNCCN, the Potency [5] is reported as 79.3 µM (active), the activity, negative = inhibition [5] is reported as 4.34% [at 10.5 µM] and the Potency [6] is reported as “inactive”. For the same compound, the activity change, negative = inhibition [7] was 0.135% [at 10.5 µM] and the Potency [8] was “inactive”.

For O=C1CN(/N=C/c2ccc([N+](=O)[O-])o2)C(=O)N1, the Potency [5] was “inactive” and the Potency [6] was “inactive”.

In the case of Cc1ccccc1-n1c(CF)nc2ccc(N)cc2c1=O, the Potency [9] is reported as “inactive”, the Potency [10] is reported as “inactive” and the Potency [11] is reported as 26.6 µM (active). The Potency [12] was “inactive”, the max activation [2] was -3.24% and the Potency [3] was 7.08 µM (active). For the same compound, the Potency [4] was “inactive”.

For CCCCNCC(O)c1ccc(O)cc1 (configuration not stated), the max activation [2] was -0.163%, the Potency [3] was “inactive” and the Potency [4] was “inactive”.

In the case of O[C@H]1[C@H]2[C@H](O)CCCN2C[C@H]1O, the Potency [1] is reported as “inactive”, the max activation [2] is reported as -2.82% and the Potency [3] is reported as “inactive”. For the same compound, the Potency [4] was “inactive”.

C[C@]12CC[C@H]3[C@@H](CCC4=C(O)C(=O)CC[C@@H]43)[C@@H]1CC[C@@H]2OC(=O)CCC1CCCC1 was tested, and the max activation [2] was -2.22%, the Potency [3] was “inactive” and the Potency [4] was “inactive”.

In the case of COc1ccc(N)c(C)c1, the Potency [5] is reported as “inactive”, the Potency [6] is reported as “inactive” and the Potency [7] is reported as “inactive”.

COc1ccc(N=[N+]([O-])c2ccc(OC)cc2)cc1 was tested, and the Potency [5] was “inactive”, the Potency [6] was “inactive” and the Potency [7] was “inactive”.

In the case of CCN(CC)CCO[C@H]1CC[C@@]2(C)C(=CC[C@@H]3[C@@H]2CC[C@]2(C)C(=O)CC[C@@H]32)C1, the max activation [2] is reported as 3.39% and the Potency [3] is reported as 7.94 µM (active).

In the case of Cc1cc(O)cc(C)c1Cl, the Potency [5] is reported as “inactive”, the Potency [6] is reported as “inactive” and the Potency [7] is reported as “inactive”.

CCC(C)(S(=O)(=O)CC)S(=O)(=O)CC was tested, and the max activation [2] was -2.56%, the Potency [3] was “inactive” and the Potency [4] was “inactive”.

For C[C@]12C[C@H]3S[C@H]3C[C@@H]1CC[C@@H]1[C@@H]2CC[C@]2(C)[C@@H](O)CC[C@@H]12, the Potency [10] was 0.0032 µM (active), the Potency [11] was 0.0003 µM (active) and the Potency [12] was “inactive”. For the same compound, the max activation [2] was 11.2%, the Potency [3] was “inactive” and the Potency [4] was “inactive”.

With C[C@]12CC[C@H]3[C@@H](CCC4=C(Cl)C(=O)CC[C@@]43C)[C@@H]1CC[C@@H]2O the Potency [9] was “inactive”, the Potency [10] was 0.003 µM (active) and the Potency [11] was 0.0019 µM (active). The Potency [12] was “inactive”, the max activation [2] was -0.226% and the Potency [3] was “inactive”.

Compound CCN[C@@H]1C[C@H](N)[C@@H](OC2OC(CN)=CCC2N)[C@H](O)[C@H]1O[C@H]1OC[C@](C)(O)[C@H](NC)[C@H]1O (some centres not stated) has an activity, negative = inhibition [5] of 0.264% [at 0.435 µM], an activity change, negative = inhibition [6] of 0.139% [at 0.435 µM] and an activity change, negative = inhibition [7] of 7.61% [at 0.439 µM].

In the case of CC(=O)OC[C@H]1O[C@@](COC(C)=O)(O[C@H]2O[C@H](COC(C)=O)[C@@H](OC(C)=O)[C@H](OC(C)=O)[C@H]2OC(C)=O)[C@@H](OC(C)=O)[C@@H]1OC(C)=O, the Potency [5] is reported as “inactive”, the Potency [6] is reported as “inactive” and the Potency [7] is reported as “inactive”.

In the case of CO[C@H]1[C@@H](O)C[C@H](O[C@H]2[C@@H](O)C[C@H](O[C@H]3[C@@H](O)C[C@H](O[C@H]4CC[C@@]5(C)[C@H](CC[C@@H]6[C@@H]5C[C@@H](O)[C@]5(C)[C@@H](C7=CC(=O)OC7)CC[C@]65O)C4)O[C@@H]3C)O[C@@H]2C)O[C@@H]1C, the Potency [9] is reported as 0.338 µM (active), the Potency [12] is reported as 1.68 µM (active) and the max activation [2] is reported as -4.43%. The Potency [3] was “inactive” and the Potency [4] was “inactive”.

For CC(=O)O[C@H]1C[C@H](O[C@H]2[C@@H](O)C[C@H](O[C@H]3[C@@H](O)C[C@H](O[C@H]4CC[C@@]5(C)[C@H](CC[C@@H]6[C@@H]5C[C@@H](O)[C@]5(C)[C@@H](C7=CC(=O)OC7)CC[C@]65O)C4)O[C@@H]3C)O[C@@H]2C)O[C@H](C)[C@H]1O[C@@H]1O[C@H](CO)[C@@H](O)[C@H](O)[C@H]1O, the Potency [9] was 0.301 µM (active), the max activation [2] was 4.17% and the Potency [4] was “inactive”.

For CCCC(C)C(=O)OCC (configuration not stated), the Potency [5] was “inactive”, the Potency [6] was “inactive” and the Potency [7] was “inactive”.

For CC(=O)[C@H]1CC[C@H]2[C@@H]3CC[C@@H]4C[C@H](O)CC[C@]4(C)[C@H]3CC[C@]12C, the max activation [2] was 6.21%, the Potency [3] was “inactive” and the Potency [4] was “inactive”.

In the case of NCC[C@H](O)C(=O)N[C@@H]1C[C@H](N)[C@@H](O[C@H]2O[C@H](CN)[C@@H](O)[C@H](O)[C@H]2N)[C@H](O[C@@H]2O[C@H](CO)[C@@H](O)[C@H]2O)[C@H]1O, the Potency [11] is reported as “inactive”, the Potency [12] is reported as “inactive” and the max activation [2] is reported as -1.3%. For the same compound, the Potency [3] was “inactive” and the Potency [4] was “inactive”.

For CNCCCN1c2ccccc2CCc2ccccc21, the Potency [5] was “inactive”, the Potency [6] was “inactive” and the Potency [7] was “inactive”.
